The nature of experiment [1]: Primary qHTS for inhibitors of nuclear receptor binding SET domain protein 2 (NSD2) in an isogenic RCH-ACV NSD2 p.E1099K mutant (9B) (AID 1645876). (In general: Quantitative high-throughput screening tests each substance at several concentrations.)
Experiment [2] can be described thus: Primary qHTS for inhibitors of nuclear receptor binding SET domain protein 2 (NSD2) in an RCH-ACV wild type WT cells (2C) (AID 1645877). Also: potency is read from the fitted curve at half-maximal effect.

Inconclusive results are not listed. Unmarked numbers belong to inactive results. The source made the active and inactive calls. Calls follow the shape of the dose curve; as a rule, active = well fitted curve in the direction sought with a large enough effect; inconclusive = small, poorly fitted or top-dose-only effect, or another doubt; inactive = no such curve, though single readings can be large; an effect the other way counts as inactive or inconclusive.
% is scaled to controls: 0 for no effect and ±100 for the full control effect.
Also: nearly all actives have a fitted effect of over 70% in size.

For the molecule `C/C=C/C=C/C=C/C(=O)O[C@@H]1C=C(CO)C(O)(C(=O)O)[C@@]2(C)CCCC(C)(C)[C@H]12` (some centres undefined), the Potency entry in experiment [1] and in experiment [2] was “inactive” throughout.

For `CC(=O)O[C@@H]1[C@H]2[C@@H](OC(=O)c3ccccc3)[C@@H](C)C[C@]2(O)[C@H](OC(C)=O)[C@@]2(C)[C@@H]3CC(C)(C)C(=O)[C@]3(OC(C)=O)C[C@@]12C`, the Potency entry in experiment [2] was “inactive”.

With `CC1=C(/C=C/C(C)=C/C=C/C(C)=C/C=C/C=C(C)/C=C/C=C(C)/C=C/C2=C(C)CCCC2(C)C)C(C)(C)CCC1`, the Potency in experiment [2] was 18.6 µM (active).

Consider `O=C(O)CCc1cc2ccoc2cc1O[C@@H]1O[C@H](CO[C@@H]2OC[C@](O)(CO)[C@H]2O)[C@@H](O)[C@H](O)[C@H]1O`, for which the Potency result in experiment [1] and in experiment [2] was “inactive” each time.

Regarding `OC1COC(OCC2OC(OCCc3ccccc3)C(O)C(O)C2O)C(O)C1O` (centres undefined), the Potency entry in experiment [1] and in experiment [2] was “inactive” throughout.

As for `CCC[C@@H]1C[C@@H](C(=O)N[C@@H]([C@H]2O[C@H](SC)[C@H](O)[C@@H](O)[C@@H]2O)[C@@H](C)O)N(C)C1`, the Potency entry in experiment [1] and in experiment [2] was “inactive” each time.

In the case of `C=CC(C)(O)CC/C=C(/C)C(=O)OC1C(OC2OCC(OC3OC(CO)C(O)C(O)C3O)C(OC3OCC(O)C(OC4OC(C)C(O)C(O)C4O)C3O)C2O)COC(OC(=O)C23CCC(C)(C)CC2C2=CCC4C5(C)CCC(OC6OC(CO)C(OC7OC(CO)C(O)C(OC8OCC(O)C(O)C8O)C7O)C(O)C6O)C(C)(C)C5CCC4(C)C2(C)CC3O)C1O` (centres undefined), in experiment [2], the activity change, negative = cell killing was -25% [at 4.96 µM].

With `C=C1C[C@@]23CC[C@@H]4[C@](C)(C(=O)O)CCC[C@@]4(C)C2=CC[C@H]1C3`, the Potency result in experiment [1] and in experiment [2] was “inactive” in each case.

`CCCOc1ccn2c(C(C)=O)cc(-c3ccccc3S(C)(=O)=O)c2c1`: in experiment [2], the Potency is 18.6 µM (active).

For `CC(C)C(=O)OCC(=O)[C@@]12O[C@H](C3CCCCC3)O[C@@H]1C[C@H]1[C@@H]3CCC4=CC(=O)C=C[C@]4(C)[C@H]3[C@@H](O)C[C@@]12C`, the Potency in experiment [2] was 0.0209 µM (active).

Consider `C[C@@H](OC(=O)/C=C/c1ccc(O)cc1)C1=C[C@]2(C=C[C@@H]3C(C(=O)O)=CO[C@@H](O[C@@H]4O[C@H](CO[C@@H]5O[C@H](CO)[C@@H](O)[C@H](O)[C@H]5O)[C@@H](O)[C@H](O)[C@H]4O)[C@@H]32)OC1=O`, for which the Potency entry in experiment [1] and in experiment [2] was “inactive” in each case.

As for `CC1(CO)CC2C(O)C(=O)C3(CO)CC3(C)C2C1` (centres undefined), the Potency result in experiment [1] and in experiment [2] was “inactive” throughout.

`C=C1C2(CCC(=O)OC2(C)C)CC(OC(=O)/C(C)=C/C)C2(C)C13OC14C(=O)OC(C)(C(=O)C12C(=O)OC4C)C3OC(C)=O` (centres undefined): the Potency entry in experiment [1] and in experiment [2] was “inactive” in each case.

With `C[C@@H]1CC[C@]2(C)C3(C)CC[C@@]2(OC3=O)[C@@]12C[C@H](c1ccoc1)OC2=O`, in experiment [2], the Potency entry is “inactive”.

In the case of `OC[C@H]1O[C@@H](Oc2ccc3c(c2)OC[C@H]2c4cc5c(cc4O[C@@H]32)OCO5)[C@H](O)[C@@H](O)[C@@H]1O`, the Potency in experiment [2] is 7.96 µM (active).

Take `CC(CO[C@@H]1O[C@H](COC(=O)/C=C/c2ccc(O)c(O)c2)[C@@H](O)[C@H](O)[C@H]1O)C1(O)COC(=O)C1` (some centres undefined): in experiment [2], the Potency result is “inactive”.

Regarding `CC1CCC2C(C)(C)C(O)CCC2(C)C12Cc1c(O)cc3c(c1O2)CN(C(CCC(N)=O)C(=O)O)C3=O` (centres undefined), the Potency entry in experiment [1] and in experiment [2] was “inactive” throughout.

As to `C[C@@H]1O[C@@H](O[C@H]2[C@H](O[C@H]3CC[C@@]4(C)C(CC[C@]5(C)C4CC=C4C6CC(C)(C)CC[C@]6(C(=O)O[C@@H]6O[C@H](CO[C@@H]7O[C@H](CO)[C@@H](O[C@@H]8O[C@@H](C)[C@H](O)[C@@H](O)[C@H]8O)[C@H](O)[C@H]7O)[C@@H](O)[C@H](O)[C@H]6O)CC[C@]45C)[C@]3(C)CO)OC[C@H](O)[C@@H]2O)[C@H](O)[C@H](O)[C@H]1O` (some centres undefined), the activity change, negative = viability loss in experiment [1] is -5.7% [at 9.23 µM]. The activity change, negative = cell killing in experiment [2] is -6.93% [at 9.23 µM].

As for `C[C@@H]1CCN(C(=O)CC#N)C[C@@H]1N(C)c1ncnc2[nH]ccc12`, the Potency entry in experiment [1] was “inactive”. Besides, the Potency in experiment [2] is 23.5 µM (active).

Regarding `C=C1CCC2C(C)(C(=O)O)CC(O)CC2(C)C1CC/C(C)=C/C(=O)O` (centres undefined), the Potency result in experiment [1] and in experiment [2] was “inactive” each time.

With `COC(=O)C1=CO[C@@H](O[C@@H]2O[C@H](CO)[C@@H](O)[C@H](O)[C@H]2O)[C@@H]2[C@@H](C)[C@@H](O)C[C@H]12`, the Potency result in experiment [1] and in experiment [2] was “inactive” throughout.
